Here are results for 32 sequences from publication PMC10812921, “Transcriptional Coactivator BOB1 (OBF1, OCA-B) Modulates the Specificity of DNA Recognition by the POU-Domain Factors OCT1 and OCT2 in a Monomeric Configuration”.

For test [1], the target named is POU1 (OCT1 POU domain) (human, UniProt P14859 260-458). The experiment in a line: EMSA-SELEX-seq; no BOB1; 20 mM Tris-HCl pH 7.6, 140 mM NaCl, 10% glycerol, 0.5 mM EDTA, 0.05% Triton X-100, 0.1 mg/mL BSA, 0.1 mg/mL poly(dI-dC), 5 mM DTT, room temperature, 20 min; high values mean tight binding. The following applies: protein: recombinant; dsDNA, one strand shown. A digest of the protocol:
(§1)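 Tagged POU-domain proteins were expressed in E. coli BL21, purified under denaturing conditions and renatured. Then 30 ng was mixed with 300 ng of a PCR-amplified double-stranded random 35-nt library, with or without 28 ng coactivator protein, in 20 μL Tris–HCl pH 7.6 binding buffer for 20 min at RT. Complex bands were cut from native 6% PAGE, eluted and PCR-amplified over four rounds, then Illumina-sequenced. Binding preference is the percentage of sequenced 8-mers matching a motif pattern.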

The target in test [2] is T1, POU2 (OCT2 POU domain) (human, UniProt P09086 175-386).
T1 sequence: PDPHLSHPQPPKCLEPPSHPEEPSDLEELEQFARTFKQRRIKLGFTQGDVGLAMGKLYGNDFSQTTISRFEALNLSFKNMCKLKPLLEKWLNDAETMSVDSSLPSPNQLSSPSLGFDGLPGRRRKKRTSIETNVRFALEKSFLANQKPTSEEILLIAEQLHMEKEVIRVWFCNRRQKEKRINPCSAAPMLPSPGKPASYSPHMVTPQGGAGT
The test is described as above. The following applies: protein: recombinant; dsDNA, one strand shown. A digest of the protocol:
as §1

In test [3] the target is POU1 (OCT1 POU domain);BOB1 (OBF1, OCA-B) (human;human, UniProt P14859;Q16633 260-458;1-256, |). The experiment in a line: EMSA-SELEX-seq; with BOB1 (ternary complex band); 20 mM Tris-HCl pH 7.6, 140 mM NaCl, 10% glycerol, 0.5 mM EDTA, 0.05% Triton X-100, 0.1 mg/mL BSA, 0.1 mg/mL poly(dI-dC), 5 mM DTT, room temperature, 20 min; high values mean tight binding. The following applies: protein: recombinant;recombinant; copies: 1;1; dsDNA, one strand shown. Summed up:
as §1
A general note: A gel shift assay detects complexes by their altered migration in electrophoresis.

The target of test [4] is T2, POU2 (OCT2 POU domain);BOB1 (OBF1, OCA-B) (human;human, UniProt P09086;Q16633 175-386;1-256, |).
T2 sequence 1: T1 sequence
T2 sequence 2: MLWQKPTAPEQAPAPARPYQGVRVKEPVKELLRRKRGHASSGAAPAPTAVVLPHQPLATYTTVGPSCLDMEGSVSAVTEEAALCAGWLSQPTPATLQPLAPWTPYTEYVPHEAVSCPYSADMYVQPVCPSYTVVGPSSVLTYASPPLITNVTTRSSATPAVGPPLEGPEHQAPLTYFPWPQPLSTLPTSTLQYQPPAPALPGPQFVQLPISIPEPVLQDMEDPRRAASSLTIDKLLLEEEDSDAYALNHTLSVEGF
Described as above. The following applies: protein: recombinant;recombinant; copies: 1;1; dsDNA, one strand shown. A digest of the protocol: as §1

Chain of POU1 (OCT1 POU domain) (P14859 260-458): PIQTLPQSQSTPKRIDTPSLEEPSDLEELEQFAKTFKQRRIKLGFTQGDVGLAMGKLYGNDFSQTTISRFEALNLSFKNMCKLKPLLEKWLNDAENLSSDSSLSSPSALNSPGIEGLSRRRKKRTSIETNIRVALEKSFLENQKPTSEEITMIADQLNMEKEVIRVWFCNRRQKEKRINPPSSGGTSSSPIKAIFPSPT

With ATTTCAAT, the binding signal in test [1] was 0.238 % of ANNNNAAN 8-mers; in test [2], 0.268 % of ANNNNAAN 8-mers; in test [3], 0.174 % of ANNNNAAN 8-mers; in test [4] it was 0.142 % of ANNNNAAN 8-mers.

Turning to ACCTAAAT, the binding signal in test [1] is 0.0393 % of ANNNNAAN 8-mers; in test [2] it was 0.0489 % of ANNNNAAN 8-mers; in test [3], 0.0386 % of ANNNNAAN 8-mers; in test [4], 0.0421 % of ANNNNAAN 8-mers.

Consider AGATCAAA, for which the binding signal in test [1] was 0.0393 % of ANNNNAAN 8-mers; in test [2] it was 0.0483 % of ANNNNAAN 8-mers; in test [3] it was 0.0414 % of ANNNNAAN 8-mers; in test [4], 0.0355 % of ANNNNAAN 8-mers.

In the case of AAGAAAAT, the binding signal was 0.158 % of ANNNNAAN 8-mers in test [1], 0.125 % of ANNNNAAN 8-mers in test [2], 0.226 % of ANNNNAAN 8-mers in test [3] and 0.0958 % of ANNNNAAN 8-mers in test [4].

For ACAGGAAA, the binding signal in test [1] is 0.0526 % of ANNNNAAN 8-mers; in test [2], 0.0506 % of ANNNNAAN 8-mers; in test [3], 0.0702 % of ANNNNAAN 8-mers; in test [4] it was 0.0603 % of ANNNNAAN 8-mers.

Turning to AGCGTAAG, the binding signal in test [1] is 0.0214 % of ANNNNAAN 8-mers; in test [2] it was 0.0293 % of ANNNNAAN 8-mers; in test [3], 0.0215 % of ANNNNAAN 8-mers; in test [4], 0.0338 % of ANNNNAAN 8-mers.

On to AGTTGAAC, for which the binding signal is 0.0259 % of ANNNNAAN 8-mers in test [1], 0.0253 % of ANNNNAAN 8-mers in test [2], 0.0258 % of ANNNNAAN 8-mers in test [3] and 0.0338 % of ANNNNAAN 8-mers in test [4].

ACGACAAC: the binding signal is 0.0126 % of ANNNNAAN 8-mers in test [1], 0.0132 % of ANNNNAAN 8-mers in test [2], 0.0133 % of ANNNNAAN 8-mers in test [3] and 0.0149 % of ANNNNAAN 8-mers in test [4].

Regarding AGAGGAAG, the binding signal in test [1] is 0.0358 % of ANNNNAAN 8-mers; in test [2], 0.0432 % of ANNNNAAN 8-mers; in test [3], 0.0441 % of ANNNNAAN 8-mers; in test [4], 0.0413 % of ANNNNAAN 8-mers.

In the case of AATAGAAG, the binding signal is 0.0534 % of ANNNNAAN 8-mers in test [1], 0.0587 % of ANNNNAAN 8-mers in test [2], 0.0558 % of ANNNNAAN 8-mers in test [3] and 0.057 % of ANNNNAAN 8-mers in test [4].

For the sequence AACACAAG, the binding signal in test [1] was 0.0194 % of ANNNNAAN 8-mers; in test [2], 0.0253 % of ANNNNAAN 8-mers; in test [3] it was 0.0219 % of ANNNNAAN 8-mers; in test [4], 0.0206 % of ANNNNAAN 8-mers.

With AGGTGAAA, the binding signal in test [1] was 0.0587 % of ANNNNAAN 8-mers; in test [2], 0.0466 % of ANNNNAAN 8-mers; in test [3] it was 0.0601 % of ANNNNAAN 8-mers; in test [4], 0.0471 % of ANNNNAAN 8-mers.

Take AGTGTAAT: the binding signal in test [1] is 0.085 % of ANNNNAAN 8-mers; in test [2], 0.104 % of ANNNNAAN 8-mers; in test [3], 0.0679 % of ANNNNAAN 8-mers; in test [4] it was 0.0867 % of ANNNNAAN 8-mers.

On to AACCAAAA, for which the binding signal is 0.0522 % of ANNNNAAN 8-mers in test [1], 0.0449 % of ANNNNAAN 8-mers in test [2], 0.0753 % of ANNNNAAN 8-mers in test [3] and 0.0388 % of ANNNNAAN 8-mers in test [4].

As to ATGTCAAC, the binding signal was 0.0214 % of ANNNNAAN 8-mers in test [1], 0.023 % of ANNNNAAN 8-mers in test [2], 0.0273 % of ANNNNAAN 8-mers in test [3] and 0.0215 % of ANNNNAAN 8-mers in test [4].

Consider AACGCAAT, for which the binding signal in test [1] is 0.0347 % of ANNNNAAN 8-mers; in test [2] it was 0.0351 % of ANNNNAAN 8-mers; in test [3], 0.0242 % of ANNNNAAN 8-mers; in test [4], 0.0314 % of ANNNNAAN 8-mers.

Take AGCATAAG: the binding signal in test [1] was 0.105 % of ANNNNAAN 8-mers; in test [2], 0.129 % of ANNNNAAN 8-mers; in test [3], 0.0441 % of ANNNNAAN 8-mers; in test [4], 0.0627 % of ANNNNAAN 8-mers.

On to ATTCAAAC, for which the binding signal in test [1] is 0.153 % of ANNNNAAN 8-mers; in test [2], 0.15 % of ANNNNAAN 8-mers; in test [3] it was 0.199 % of ANNNNAAN 8-mers; in test [4] it was 0.125 % of ANNNNAAN 8-mers.

Take AATATAAC: the binding signal in test [1] is 0.05 % of ANNNNAAN 8-mers; in test [2], 0.0817 % of ANNNNAAN 8-mers; in test [3] it was 0.0589 % of ANNNNAAN 8-mers; in test [4], 0.0578 % of ANNNNAAN 8-mers.

With AGACGAAA, the binding signal in test [1] is 0.0309 % of ANNNNAAN 8-mers; in test [2], 0.0472 % of ANNNNAAN 8-mers; in test [3], 0.0343 % of ANNNNAAN 8-mers; in test [4], 0.0264 % of ANNNNAAN 8-mers.

For AAATCAAT, the binding signal in test [1] was 0.139 % of ANNNNAAN 8-mers; in test [2], 0.143 % of ANNNNAAN 8-mers; in test [3], 0.162 % of ANNNNAAN 8-mers; in test [4], 0.148 % of ANNNNAAN 8-mers.

For AAGAAAAA, the binding signal in test [1] was 0.0934 % of ANNNNAAN 8-mers; in test [2], 0.0921 % of ANNNNAAN 8-mers; in test [3], 0.105 % of ANNNNAAN 8-mers; in test [4] it was 0.0669 % of ANNNNAAN 8-mers.

Consider AGGTCAAT, for which the binding signal was 0.0557 % of ANNNNAAN 8-mers in test [1], 0.0662 % of ANNNNAAN 8-mers in test [2], 0.0437 % of ANNNNAAN 8-mers in test [3] and 0.0636 % of ANNNNAAN 8-mers in test [4].

As for AGGCGAAA, the binding signal was 0.0389 % of ANNNNAAN 8-mers in test [1], 0.0357 % of ANNNNAAN 8-mers in test [2], 0.0386 % of ANNNNAAN 8-mers in test [3] and 0.0363 % of ANNNNAAN 8-mers in test [4].

As to AGATGAAA, the binding signal is 0.0629 % of ANNNNAAN 8-mers in test [1], 0.0558 % of ANNNNAAN 8-mers in test [2], 0.0718 % of ANNNNAAN 8-mers in test [3] and 0.0611 % of ANNNNAAN 8-mers in test [4].

Take AGTGCAAC: the binding signal in test [1] is 0.0118 % of ANNNNAAN 8-mers; in test [2], 0.0219 % of ANNNNAAN 8-mers; in test [3], 0.0113 % of ANNNNAAN 8-mers; in test [4], 0.0215 % of ANNNNAAN 8-mers.

As to AACGGAAA, the binding signal in test [1] was 0.0561 % of ANNNNAAN 8-mers; in test [2], 0.0552 % of ANNNNAAN 8-mers; in test [3], 0.0741 % of ANNNNAAN 8-mers; in test [4], 0.0561 % of ANNNNAAN 8-mers.

As for ACTTAAAA, the binding signal in test [1] was 0.0587 % of ANNNNAAN 8-mers; in test [2], 0.0524 % of ANNNNAAN 8-mers; in test [3], 0.0464 % of ANNNNAAN 8-mers; in test [4], 0.052 % of ANNNNAAN 8-mers.

Turning to ATAAAAAC, the binding signal was 0.066 % of ANNNNAAN 8-mers in test [1], 0.0633 % of ANNNNAAN 8-mers in test [2], 0.0562 % of ANNNNAAN 8-mers in test [3] and 0.0495 % of ANNNNAAN 8-mers in test [4].

As to ACAATAAT, the binding signal in test [1] was 0.0778 % of ANNNNAAN 8-mers; in test [2], 0.0978 % of ANNNNAAN 8-mers; in test [3], 0.0515 % of ANNNNAAN 8-mers; in test [4], 0.0528 % of ANNNNAAN 8-mers.

Consider ATAGTAAC, for which the binding signal is 0.0282 % of ANNNNAAN 8-mers in test [1], 0.0414 % of ANNNNAAN 8-mers in test [2], 0.023 % of ANNNNAAN 8-mers in test [3] and 0.038 % of ANNNNAAN 8-mers in test [4].

Turning to AGTCAAAA, the binding signal is 0.164 % of ANNNNAAN 8-mers in test [1], 0.117 % of ANNNNAAN 8-mers in test [2], 0.265 % of ANNNNAAN 8-mers in test [3] and 0.115 % of ANNNNAAN 8-mers in test [4].
